Experimental data from PubChem BioAssay AID504334 (NMMLSC, 2011).
Activity calls are given as the source filed them.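 The calls were made as follows: active = response relative to DMSO over 150%; inconclusive = yeast strain with under 70 recorded events; inactive = the rest.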

assay: AGP1-GFP expression modulators, hit retest, confirmation, cell-based, flow cytometry, S. cerevisiae, cherry pick set 3 (AID 504334);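 also: median GFP fluorescence per well by flow cytometry over the all cells gate; ratio of sample to mean DMSO control signal so DMSO = 100% not 0%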; conditions: S. cerevisiae AGP1-GFP strain, 3 h, at 10 µM, active compounds read high

Percent response vs DMSO, inactive:
O=C1c2ccccc2C(=O)c2c1cccc2N(CCO)CCO 98.8%
O=C(O)CCCCCNc1ncnc2ccc(Br)cc12 101%
CN1CCN(C(=O)c2cc(COc3ccc(F)cc3Cl)on2)CC1c1ccccc1 (centres undefined) 101%
C/C(=N\NC(=O)c1ccccc1)c1ccccc1F 105%
COc1ccccc1-c1cc(C(F)(F)F)nc(S(C)(=O)=O)n1 130%
Cc1ccc(NN2C(=O)C=C(c3ccccc3)C2=O)cc1 92.8%
C=CCNc1ncnc2ccccc12 102%
Oc1ccc(F)c2cccnc12 102%
Cn1c(NCCO)nc2c(c1=O)C1(CCCCC1)Cc1ccccc1-2 104%
Nc1nc(NCCOCCO)nc(Nc2cccc(F)c2)c1[N+](=O)[O-] 98.1%
NC(=O)COc1cccc2cccnc12 98.1%
Cn1cccc1C(=O)Nc1nc(-c2ccccn2)cs1 99.1%
COc1ccccc1OCc1cc(C(=O)N2CCN(C)C(c3ccccc3)C2)no1 (centres undefined) 98.8%
O=C(O)c1ccc2cccc(O)c2n1 103%
COc1ccccc1Nc1nc(NCCCN(C)C)nc(N)c1[N+](=O)[O-] 102%
CC(=O)CC(=O)Nc1ccc(C(N)=O)cc1 100%
Cc1ccc(C)c(Nc2ncnc(N)c2[N+](=O)[O-])c1 102%
O=C(N/N=C/c1ccccc1F)c1cccc2ccccc12 101%
Cc1cc(C)c2ccc(N)nc2c1O 101%
CC(=O)Nc1ccc(-c2nc3ccccc3o2)cc1 96.8%
O=C(Nc1nc(-c2ccccn2)cs1)c1ccccc1-n1cnnn1 100%
Cc1cccc(Nc2cc(=O)[nH]c(=O)[nH]2)c1C 99.4%
C/C(=C\C(=O)c1ccc(Cl)cc1)Nc1ccc(Br)cc1 99.8%
COCCCNc1nc(N)c([N+](=O)[O-])c(Nc2ccccc2OC)n1 103%
OCc1ccc(O)c2ncccc12 98.8%
CCCCC(=O)NCCc1cc2c(OC)ccc(OC)c2[nH]c1=O 98.8%
CCCOCc1ccc(O)c2ncccc12 99.8%
COc1ccccc1-c1cc(C(F)(F)F)nc(S(=O)(=O)CCCC(=O)O)n1 110%
Cc1ccc(C(=O)/C=C/Nc2cccc(O)c2)cc1 96.8%
COc1cccc(N/C(C)=C/C(=O)c2ccc(Br)cc2)c1 101%
CNc1nc(C)c([N+](=O)[O-])c(Nc2ccc(OC)cc2)n1 99.4%
Nc1cccc2c1C(=O)c1ccc(Cl)cc1C2=O 102%
CCC(C)Nc1nc(N)c([N+](=O)[O-])c(Nc2cc(OC)ccc2OC)n1 (centres undefined) 98.8%
CNc1cccc2c1C(=O)c1ccccc1C2=O 100%
COc1ccc(NC(=O)O/N=C2/CCCc3ccc(OC)cc32)cc1 95.8%
CS(=O)(=O)Oc1ccc(Br)c2cccnc12 96.4%
O=C(N/N=C/c1ccccc1)c1cccc2ccccc12 101%
N#Cc1c(N)nc(N)nc1Nc1ccc(Br)cc1 98.4%
CCC(=O)Nn1cnc2c(c1=O)C1(CCCCC1)Cc1ccccc1-2 102%
